Test results from PubChem BioAssay (NCI).
This is part of a sample that, as a whole, favours compounds with a hit. Of some 79,000 tested, about 15% had one in any assay. Unmarked numbers belong to inactive results. The source made the active and inactive calls. No stated cut-off is given here; in the data, active means growth inhibition above about 70%; inactive means the rest.

Assays:
[1] = NCI Yeast Anticancer Drug Screen. Data for the rad50 strain (AID 155);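 further: 0% = growth of vehicle-only cultures of the same strain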; conditions: S. cerevisiae rad50 strain growth inhibition; at 50.0 µM; hits give high values
Procedure, shortened: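 Vehicle-treated cultures provide the reference for the growth inhibition reported for compound-exposed, repair-deficient yeast.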

[2] = NCI Yeast Anticancer Drug Screen. Data for the mec2-1 strain (AID 157); conditions: S. cerevisiae mec2-1 strain, at 50.0 µM, hits give high values
Procedure, shortened: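 Readout is yeast growth inhibition, normalised to vehicle-treated controls, in the mec2-1 strain exposed to compound.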

[3] = NCI Yeast Anticancer Drug Screen. Data for the sgs1 mgt1 strain (AID 161);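 further: 0% = growth of cultures given vehicle only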; conditions: S. cerevisiae sgs1 mgt1 strain, at 50.0 µM, hits give high values
Procedure, shortened: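 Percent growth inhibition was derived by comparing compound-exposed mutant yeast with vehicle-exposed cultures. The strain carries alterations in DNA damage repair.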

[4] = NCI Yeast Anticancer Drug Screen. Data for the cln2 rad14 strain (AID 165);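 further: 0% = growth equal to vehicle treated cultures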; conditions: S. cerevisiae cln2 rad14 strain, at 50.0 µM, hits give high values
Procedure, shortened: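 Relative to vehicle controls, growth inhibition of compound-treated cln2 rad14 yeast was recorded.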

[5] = NCI Yeast Anticancer Drug Screen. Data for the bub3 strain (AID 167); conditions: S. cerevisiae bub3 mutant strain, at 50.0 µM, hits give high values
Procedure, shortened: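 Mutant yeast screening strain plus compound; vehicle-treated cultures serve as the 0% inhibition reference.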

[6] = NCI Yeast Anticancer Drug Screen. Data for the mlh1 rad18 strain (AID 175); conditions: S. cerevisiae mlh1 rad18 strain growth inhibition; at 50.0 µM; hits give high values
Procedure, shortened: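 Test agents were incubated with a yeast strain of defined genotype (DNA damage repair defect). Inhibition of growth was derived by comparison with vehicle-exposed cultures.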

| Compound | growth inhibition [1] | growth inhibition [2] | growth inhibition [3] | growth inhibition [4] | growth inhibition [5] | growth inhibition [6] |
| --- | --- | --- | --- | --- | --- | --- |
| Nc1cc(=O)[nH]c(N2CCN(c3ccccc3)CC2)n1 | 1.15% | -4.9% | -14.3% | 6.15% | 6.15% | 12.4% |
| Cc1ccc(C(=O)NC(C)C)cc1N=NN(C)C | -34.2% | -42.1% | -46.9% | 9.7% | -31.7% | -32.2% |
| c1ccc2c(c1)-c1ccccc1C2N1CCCC1 | 14.2% | 14.8% | 4.2% | 10.4% | -0.85% | -7.9% |
| CCOC(=O)CC1(C)NC(=O)NC1=O (configuration not stated) | 4.35% | 6.65% | 8.45% | -31.8% | -4.4% | 1% |
| Cc1ccc(NC(=O)CC#N)c(C)c1 | -11.8% | -10.2% | -17.9% | -40.9% | -0.7% | 4% |
| O=C(OCCCCCCCCOC(=O)c1ccc([N+](=O)[O-])cc1)c1ccc([N+](=O)[O-])cc1 | 14.6% | 2.15% | 12.2% | 4.1% | -5.4% | 5.9% |
| C=CCOC(=O)Nc1ccc(S(=O)(=O)CC)cc1 | -0.95% | 5.95% | -4.55% | -21.6% | 22.8% | -1.65% |
| c1ccc(OCCSCCCCCCCCCCSCCOc2ccccc2)cc1 | -5.85% | -11.8% | -25.6% | -12.6% | -28.6% | -24.5% |
| COc1ccc2c(c1)CC/C(=C\c1ccccn1)C2=O | 41.5% | 33.5% | 16.8% | 24.4% | 19.5% | 14.4% |
| CCOC(=O)C(=O)c1c(C)[nH]c(C)c1C(=O)OCC | -2.15% | -4.8% | 17.1% | -23.1% | 7.3% | -9.1% |
| O=S(=O)(CS(=O)(=O)N1CCCCC1)N1CCCCC1 | -3.8% | -5.4% | -3.4% | -9.7% | 6.7% | 0.95% |
| CC(C)c1cc2c(O)c(c1)Cc1cc(C(C)C)cc(c1O)Cc1cc(C(C)C)cc(c1O)Cc1cc(C(C)C)cc(c1O)Cc1cc(C(C)C)cc(c1O)Cc1cc(C(C)C)cc(c1O)C2 | -21.1% | -0.85% | -14.8% | 14.6% | 3.55% | -24.1% |
| Fc1ccc2nncc(SCc3ccc(Cl)cc3)c2c1 | -4.1% | 2.25% | 4% | -22.4% | 4.85% | -0.65% |
| O=C1C(c2ccccc2)=C(c2ccccc2)c2ccc(Cl)cc21 | 13.7% | 15.6% | 8.85% | 7.75% | 0.45% | 6.45% |
| O=C1C=C(NCC(c2ccccc2)c2ccccc2)C(=O)c2ncccc21 | 33.2% | 24.8% | 43% | 34.9% | 40.9% | 77.8% (active) |
| CC(=O)OC1CCC(OC(C)=O)[C@H]2[C@@H]1[C@@H]1S[C@H]2c2ccccc21 (some centres not stated) | 1% | -1.55% | -0.45% | 11.1% | 12.2% | -1.15% |
| Cc1nc(N)nc(CCC(=O)Nc2cccc(C(F)(F)F)c2)c1-c1ccc(Cl)cc1 | 12.2% | -2.9% | 6.7% | 7.45% | -3.6% | 11.1% |
| CCCCCCCCCCCCCCCC[N+]1(CC)CCSCC1 | 96.6% (active) | 97.9% (active) | 97.2% (active) | 97.5% (active) | 97.1% (active) | 97.8% (active) |
| CC(C)CCCC(C)C1CCC2C3=CCC4CC(=O)CCC4(C)C3CCC21C (configuration not stated) | 30.9% | -10.9% | 4.65% | 4.35% | -1.2% | 4.5% |
| O=C1c2cccc3c([N+](=O)[O-])ccc(c23)C(=O)N1CC1CCCO1 (configuration not stated) | 71.3% (active) | 51% | 87.1% (active) | 40.8% | 51.8% | 73.5% (active) |
| O=C(O)c1cc(Br)sc1Br | 8.75% | -12.4% | -8.8% | 0.7% | -9.6% | -15.1% |

| Compound | growth inhibition [1] | growth inhibition [2] | growth inhibition [3] | growth inhibition [4] | growth inhibition [5] | growth inhibition [6] |
| --- | --- | --- | --- | --- | --- | --- |
| CCN(CC)c1ccccc1C | 21.1% | 9.9% | -5.2% | -4.95% | 2.25% | -0.2% |
| O=S(=O)(O)c1ccc(N=Nc2c(O)cc(O)cc2O)cc1 | -21.9% | -6.8% | -6.95% | 17.2% | 31.8% | -18.4% |
| BrC1CCC(OCc2ccccc2)C(OCc2ccccc2)C1 (configuration not stated) | -10.8% | 7.25% | 13.8% | 8.85% | 10.7% | -0.95% |
| O=C1COC(c2ccccc2O)=NN1CCCN1CCCC1 | 12.9% | -23.8% | 21% | -3.4% | 14.1% | 25.3% |
| COc1ccc(NC(=O)Nc2ccc(-c3ccc(NC(=O)Nc4ccc(OC)cc4)c(C)c3)cc2C)cc1 | -30.1% | -41.4% | -8.5% | -3.25% | -24.1% | -23.6% |
| CCOC1(NC(=O)N(C)C)C2CCCC21 (configuration not stated) | 3.4% | -4.15% | -0.1% | -29.9% | 2.1% | -6.5% |
| NC(CCCCO)C(=O)O (configuration not stated) | -6.8% | -35.8% | 4.1% | 23.1% | -29.1% | -15% |
| CN(C)c1ccc(/C=C(\C#N)c2cccc(F)c2)cc1 | -4.85% | 0.3% | 1.5% | -14.2% | 3.4% | -20.2% |
| O=c1nc(-c2ccccc2)scc1-c1ccccc1 | -1% | -10.6% | 3.4% | 19.1% | 10% | -10.1% |
| O=C(NC(=O)c1c(F)cccc1F)Nc1ccc(Cl)nc1 | 8.75% | 5.95% | -0.2% | 2.3% | 21.9% | 10.1% |
| C=CC1C(OC2OC(CO)C(O)C(O)C2O)OC=C(C(=O)OC)C1CC=O (configuration not stated) | 32.9% | 11.9% | 4.15% | 13.4% | 18.3% | 32.7% |
| C=C1c2cc3c(cc2CC12Cc1cc4c(cc1C2=O)CCC4)CCC3 (configuration not stated) | 20.2% | 22% | 11.3% | 24.1% | 46.8% | 16% |
| Cn1cnc(N)c1S(N)(=O)=O | -11.8% | 2.45% | 9.7% | -6% | -6.3% | 26.1% |
| COc1ccc(-c2c(C(C)=O)c(C)n(C3OC(CO)C(O)C(O)C3O)c(=S)c2C#N)cc1 (configuration not stated) | 15.9% | 34.2% | 31.8% | 34% | 26.2% | 49% |
| NC(N)=N/N=C/c1c(Cl)nc2n1CCS2 | -7.35% | -32.2% | -9.5% | 3.5% | 22.4% | -6.8% |
| NNC1=Nc2ccc(Cl)cc2C(=S)N2CSCC12 (configuration not stated) | -1.05% | -3.1% | -11.7% | -11.8% | -8.95% | 9.25% |
| CC(=O)OCC1OC(N2C(=O)/C(=C/c3ccc4c(c3)OCO4)SC2=S)C(OC(C)=O)C(OC(C)=O)C1OC(C)=O (configuration not stated) | 1.5% | -12.2% | -20.9% | 1.15% | 0.15% | 0.2% |
| O=S(=O)(c1ccccc1)n1c2c(c3ccccc31)Cc1ccccc1-2 | -3.75% | 0.75% | -16.9% | -8.4% | -2.1% | -6.55% |
| C[C@@H](CO)OCOCc1ccccc1 | 7.5% | -1.25% | 4% | 18.5% | 7.3% | 19.5% |
| CC1CC[N-]C(N)N1.CC1CC[N-]C(N)N1.[Cl][Pd][Cl] (configuration not stated) | -3.5% | -0.4% | 6.75% | -34.4% | -0.15% | -7.1% |
| CCCCOC(=O)c1ccc(O)cc1.[Zn+2] | -31.1% | -11.6% | -16.6% | -41.9% | -22.4% | -35.4% |
